Data reported in ChEMBL document CHEMBL3988442, “University of Dundee, Small-Polar-MMV Screening Library” (2021).
The whole screen tested about 53,000 compounds, of which about 900 (1.7%) showed an effect of 50% or more. This excerpt belongs to a sample that is enriched for strong results.

The compounds below were run on Mycobacterium tuberculosis (assay: Cornell - Phenotypic assay to identify agents that inhibit growth of Mycobacterium tuberculosis). Settings: 10 mM as filed; unlikely as a test dose.
Assay type: functional
Parameters: scale not given: direction of the effect not stated beside the values

Compound | Percent Effect [%]
COc1cc(CNCc2c(C)nn(C)c2N(C)C)ccc1C | 13.2
c1ccc(-c2nnc(CN3C[C@@H]4CC[C@H](C3)N(CC3CCC3)C4)o2)cc1 | 34.96
CNc1cc(C)nc(-c2cc(NC3CCNCC3)nc3[nH]ccc23)n1 | 12.28
Cc1cc(N2CCC(CO)(CC3CCCCO3)CC2)nc2ccccc12 (centres undefined) | -1.855
CNc1nc(C(=O)NCc2cccnc2N(C)C2CCCCC2)cs1 | 51.53
O=C(O)C(F)(F)F.O=C(O)C(F)(F)F.O=C1[C@H]2CN(Cc3ccc(F)cc3)C[C@H]2CN1CCN1CCCC1 | -24.72
Cc1ccc(CN2CC[C@@H]3[C@@H]2CCN3C(=O)Cc2cccs2)o1.O=C(O)C(F)(F)F | 2.395
O=C(CSC1CCc2ccccc2NC1=O)NCCc1ccc(O)cc1 (centres undefined) | -13.35
CCOCCN1CCN(CCc2ccc3c(c2)CCO3)CC1 | -8.246
Cc1noc(NCc2ccc(F)cc2)n1 | -8.844
Cc1nn(C)c(Oc2ccccc2)c1CNC1CCCCNC1=O (centres undefined) | -7.334
COc1cccc(CCC(=O)Nc2ccn(C)n2)c1OC | -2.109
Cn1nc(C2CN(S(C)(=O)=O)C2)c2nccnc21 | -1.799
CNc1ncc(CN(C)c2nccc(CCC(F)(F)F)n2)cn1 | 50.32
Cn1cc(NC(=O)N2CCC(CN3CCCC3)CC2)ccc1=O | 1.194
Cc1nn(C)cc1C(=O)Nc1cccc(CN2CCC(CO)CC2)c1 | -50.57
Cc1nn(C)cc1-c1cc(C(F)(F)F)nc(NC2CCN(C)CC2)n1 | 11.83
Cc1cc(NCCSc2nccn2C)n2nc(C)c(C)c2n1 | 27.83
CCOc1cccc(COC(=O)c2cscn2)n1 | 94.28
CCOc1ccc(S(=O)(=O)NC(=O)c2c(C)noc2C(C)C)cc1 | 49.48
c1ccc(C2CCN(c3cncc(-n4cccn4)n3)CC2)cc1 | 25.96
CC(C)N1CCOC(c2ccnc(N(C)C)n2)C1 (centres undefined) | 50.07

Compound | Percent Effect [%]
CNC(=O)c1cccc(C2CNCCN2C(=O)C2CCNCC2)c1 (centres undefined) | 0.2477
Cc1cc(NC(=O)N2CCN(c3cccs3)CC2)ccc1C(N)=O | 3.823
O=S1(=O)C[C@@H]2[C@H](C1)N(Cc1cc(Cl)cc(Cl)c1)CCN2CC1CC1 | 85.08
NC(=O)c1cn[nH]c1C1CCCN1C(=O)COc1ccccc1 (centres undefined) | 6.51
Cn1cccc1C(O)CNS(=O)(=O)Cc1ccccc1 (centres undefined) | -41.72
Cc1csc(C(C)(C)NCCOc2ccc(CC#N)cc2)n1 | -14.48
NC(=O)c1ccc(NC(=O)N2CCN(c3cccs3)CC2)c(F)c1 | 54.78
COc1ccc(-c2cnc(N)nc2C2CCCNC2)cc1.Cl (centres undefined) | 57.74
NCCc1cccc(CN2CCN(c3cccc(Cl)c3)C(=O)C2)c1 | 12.48
COCCc1noc(CNC(C)(CO)C2CCCCC2)n1 (centres undefined) | 19.83
CCc1ccccc1OC1CN(C(=O)c2ccnc(OC)c2)C1 | 66.55
CCOc1cccc(CCNC(=O)Cc2ccn[nH]2)n1 | -3.182
COc1cccc(NC(=O)NCC2CCCN(C3CCOCC3)C2)c1 (centres undefined) | -9.956
O=C(C1CCOCC1)N1CCC(O)(Cn2ccc3ccncc32)CC1 | -3.808
CC(NC(=O)c1cc(-c2cccc(Cl)c2)no1)C(=O)N(C)C (centres undefined) | 9.545
CC1(C(N)=O)CN(S(=O)(=O)c2cccc(F)c2)CCO1 (centres undefined) | -8.727
COc1cccc2cc(CNCc3ccnc(N4CCOCC4)c3)oc12 | -7.276
Cc1nccn1Cc1nnc(C2CCCN(c3ncccn3)C2)n1C (centres undefined) | -33.54
CC(=O)N(Cc1noc(C2CC2)n1)C1CCN(CC2CCOCC2)C1 (centres undefined) | -29.12
Cc1cnc(-c2nc(O)c3c(n2)CN(C(=O)CC2CCCC2)CC3)cn1 | 2.725
COCCNC(=O)c1cc2c(c3ccccc3n2C)n1C(=O)N(C)C | 18.89
Cc1noc([C@H]2C[C@H]3OCC[C@H]3N(C3CCC3)C2)n1.O=C(O)C(F)(F)F | -34.16

Compound | Percent Effect [%]
Cc1cnn(CCNCc2csc(COc3ccccc3)n2)c1 | 79.25
COc1ncccc1CNC(=O)NC(C)Cn1cccn1 (centres undefined) | -6.466
CC(C(N)=O)N1CCN(c2ncc(Cl)cn2)CC1 (centres undefined) | -8.902
Cc1noc(C(C)NC(=O)[C@@H](C)NC(=O)OC(C)(C)C)n1 (some centres undefined) | 27
COCc1cc(CNCc2c(C)n(CC(C)C)c3ccccc23)n[nH]1 | 48.01
Cc1nc2ccc(C(=O)N3C[C@@H](O)[C@H](N4CCCC4)C3)cc2[nH]1 | 1.956
CCN(CC)C(=O)Nc1ccc(N2CCSCC2)cc1C | 107.3
COc1ccc(CNC(Cc2ccsc2)c2ccc(C)cn2)c(OC)c1 (centres undefined) | 18.63
CC(C)CN1C[C@H](COCc2ccccc2)Oc2ncccc2C1=O | -10.08
CC(C)(C)CC(=O)N1CCC(c2nn(CCN)c3nccnc23)C1 (centres undefined) | -1.305
N#Cc1nc(COc2ccc3c(c2)OCO3)oc1N1CCCCCC1 | 35.88
CCC(=O)c1ccccc1NN1c2ccccc2C(=O)C1(C)OC (centres undefined) | 13.72
COc1cccc(-c2noc3c2CN(c2nc(C)ncc2C)CC3)c1 | 77.03
O=C(Nc1nc2c(s1)CN(S(=O)(=O)C1CC1)CC2)c1ccc(Cl)s1 | 7.24
CS(=O)(=O)N1CCN(c2ccnc(N3CCCCC3)n2)CC1 | 63
OC1CCN(Cc2cc3c(cc2Br)OCCO3)CC1 | 5.885
COc1ccccc1CCN1CCCC(CN(C)Cc2ccc(C)o2)C1 (centres undefined) | 14.72
Cc1cc(C)n(C2CN(CC(=O)N(C)Cc3ccco3)C2)n1 | -1.246
CC(=O)N1C[C@@H]2CN(S(=O)(=O)C3CC3)CCO[C@@H]2C1 | -7.882
CCSc1nnc(N(CCC#N)CCC#N)s1 | 19.26
Cc1noc(-c2cnc(NC(C)C)nc2-c2ccco2)c1C | 32.42
Cc1ccc([C@]2(O)CC[C@H]3CN(Cc4cc(C)c(O)c(C)c4)C[C@H]32)nc1.O=C(O)CC(O)(CC(=O)O)C(=O)O | 50.31

Compound | Percent Effect [%]
Cc1nnc([C@@]23CCO[C@@H]2CCN(Cc2ccc4c(c2)OCO4)C3)o1 | -5.266
Cc1cc(-c2cnc(NC3CCCC3)nc2-c2ccoc2C)on1 | 18.15
CCOc1c(Cl)cc(/C=C/c2ncc(C(=O)O)s2)cc1OC | 33.38
COc1cccc2cc(CNCc3ccnc(N4CCCCC4)c3)oc12 | 60.34
CC1(C)CC(=O)c2cnc3nc(N4CCCC4)[nH]c(=O)c3c2C1 | 23.1
CCn1cc(-c2cc(C(F)(F)F)nc(NC3CCCC3)n2)c(C)n1 | 101.8
CN(Cc1ccco1)C(=O)Nc1cc(C(F)(F)F)c[nH]c1=O | -17.34
CS(=O)(=O)N1CCCC(c2cccc(-c3ccccc3F)n2)C1 (centres undefined) | 29.33
CC(=O)N1CCCC1c1ccnc(Nc2cncnc2)n1 (centres undefined) | -12.16
Cc1cc(=O)[nH]c(-n2nc(-c3ccccc3)cc2N)n1 | 94.92
CCOc1ncccc1CNCc1c(C)nn(C)c1N(C)C | -13.13
Cc1ccc(-c2nc(CN3CCC(N4CCNC4=O)CC3)co2)cc1 | 0.5995
CCOCc1cnc2n1CCN(C(=O)c1ccccc1)C2C (centres undefined) | -22.66
Cc1ccc(C2(CN3CCN(Cc4cncn4C)CC3)CC2)cc1.Cl | -21.08
CCC(c1ccccc1)S(=O)(=O)CCO (centres undefined) | -20.37
O=C(Nc1ccc2c(c1)OCO2)N1CCN(CCn2ccnc2)CC1 | -27.6
CC1CCCN(C(=O)c2nnn(-c3ccc(C(F)(F)F)cc3)n2)C1 (centres undefined) | 77.62
COc1cccc(CN(C)C(=O)CCC(=O)c2ccccc2)c1OC | 8.094
c1ccc(COc2ccccc2NC2CCOCC2)nc1 | 50.88
CCC1=N[C@@]2(CC[C@@H]3CN(CC4CC4)C[C@@H]32)C(=O)N1CC.O=C(O)C(F)(F)F | 7.399
CN(CCC(F)(F)F)Cc1nc2ccccc2c(=O)[nH]1 | 7.133
CC(C)[C@H](N)C(=O)N1CCSc2ccccc2C1.Cl | 15.34

Compound | Percent Effect [%]
CC(C)c1nn(C)c(N(C)C)c1CNC1CCC(O)CC1 (centres undefined) | 21.48
Cc1csc(CN(C)c2cc(C)nc3c(C)c(C)nn23)n1 | 39.72
Cc1nc(C)c(C(=O)N2CCc3nnc(C4CCCCN4C)n3CC2)o1 (centres undefined) | 19.3
Cc1ccc(-c2noc(C3CCN3C(=O)c3ccc(=O)[nH]n3)n2)s1 (centres undefined) | 58.13
CC(C)c1noc(CCCC(=O)Nc2cccc(F)c2)n1 | -20.44
CCOCC(=O)Nc1cc(-c2cccc(F)c2F)n[nH]1 | 57.77
CN1CC2(CCCN(CCOCc3ccccc3)C2)OC1=O (centres undefined) | 17.75
COc1ccccc1CN(C)C(=O)CN1CC(n2nc(C)cc2C)C1 | 65.44
CC(=O)N1CCCC1CCc1ccnc(-c2cncnc2)c1 (centres undefined) | 56.86
Cc1nnc(N2CCCC3(CN(Cc4nccn4C)CCO3)C2)o1 (centres undefined) | -3.973
CCCN(CC1CC1)C(=O)Cn1ccccc1=O | 23.77
CN(Cc1ccncc1)c1cncc(Br)c1 | -1.215
CNc1oc(-c2ccc(OC)c(S(=O)(=O)N3CCCC3)c2)nc1C#N | 17.45
COC(=O)c1cccc(CN(C)C(C)c2ccccn2)c1 (centres undefined) | 21.51
Cc1csc(CNc2cnn(C(C)C)c2)n1 | -3.592
O=C1CC(N2CCN(c3ccc(O)cc3)CC2)C(=O)N1Cc1cccs1 (centres undefined) | 104.3
Cc1cc(N2CCC(C(=O)O)(n3ccc(C(C)(C)C)n3)CC2)nc(N)n1 | 5.557
CCOc1nnc(CN(C)C2CCCN(c3cccnn3)C2)s1 (centres undefined) | 26.02
COc1ccc(F)c(-c2ncccc2NC(=O)C(C)C)c1 | -36.39
Cc1nonc1NC(=O)CCn1cc(Br)ccc1=O | 6.093
CC(C)CCN1C[C@H]2C[C@H](C(=O)Nc3cccnc3)[C@@H](C1)O2.O=C(O)C(F)(F)F.O=C(O)C(F)(F)F | 18.07
